A488 fluor: compound autofluorescence in A488 spectral region | compound autofluorescence, A488 spectral region, dye equivalency; Compound Type: qHTS ECL - MLSMR | max dye equivalency, M | 0.1% of 59,000 active
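Read-out: relative fluorescence at 480/540 nm, expressed as Alexa 488 dye-equivalent concentration from a six-point A488 standard included per plate. Conditions: 100 mM Tris, pH 8.0; 15 min incubation, room temperature.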
Rhodamine fluor: compound autofluorescence in rhodamine spectral region. Rhodamine-region fluorescence, 547/598 nm, Tris buffer; stronger effect = higher value. max dye-equivalent concentration, M. 0.05% of 59,000 active. AID 594; in the data active means max dye-equivalent concentration above about 11 nM; inconclusive means between about 1.1 nM and that limit
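Steps: pin-transfer compounds into pH 8.0 Tris (100 mM), hold 15 min at room temperature, image with a 547/598 nm filter pair, and convert intensities to rhodamine-equivalent concentration using a six-point on-plate rhodamine series.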
Fluorescein fluor: fluorescein region autofluorescence. Compound autofluorescence, 480/540 nm, fluorescein-equivalent; stronger effect = higher value. max fluorescein-equivalent concentration, M. 0.91% of 59,000 active. AID 593; in the data active means max fluorescein-equivalent concentration above about 10 nM; inconclusive means between about 1.1 nM and that limit
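Library compounds, added at multiple concentrations to pH 8.0 Tris buffer (100 mM), incubate 15 min at room temperature before CCD imaging at 480 nm excitation and 540 nm emission.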
A647 autofl: A647 region autofluorescence | Compound fluorescence, A647 channel (570/671 nm), Tris buffer | max dye-equivalent concentration, M | 59,000 tested, under 10 active;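 further: values scaled relative to a standard on each plate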
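Compound fluorescence was measured in 100 mM Tris buffer, pH 8.0, after 15 min at room temperature, using 570 nm excitation and 671 nm emission filters. Signal was normalized to a per-plate Alexa 647 standard curve and expressed as dye-equivalent concentration at each compound concentration.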
Texas Red fluor: Texas Red region autofluorescence | 0.06% of 59,000 active | max dye-equivalent concentration, M | Compound fluorescence, Texas Red channel, 547/618 nm; stronger effect = higher value; in the data active means max dye-equivalent concentration above about 10 nM; inconclusive means between about 1.1 nM and that limit
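Compound fluorescence was read after 15 min at room temperature in 100 mM Tris, pH 8.0, using 547 nm excitation and 618 nm emission across a concentration series. It was expressed as Texas Red dye-equivalent concentration from an on-plate standard curve.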
Resorufin autofl: resorufin region autofluorescence. max dye-equivalent concentration, M. Compound fluorescence, resorufin region 547/598 nm, buffer; stronger effect = higher value. 0.04% of 59,000 active
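Read-out: intrinsic compound fluorescence at ex 547/em 598 nm after 15 min at RT in pH 8.0 Tris (100 mM). Values expressed as resorufin-equivalent concentration from per-plate standard series.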
The depositor's hits bear a star; i = inactive; u = inconclusive; ! = repeats disagree. Compounds with a hit are over-represented: about 0.9% of the library has one in this group of screens. Unless noted, how the calls were made is not given here.

SMILES	A488 fluor	Rhodamine fluor	Fluorescein fluor	A647 autofl	Texas Red fluor	Resorufin autofl
CCOC(=O)N1CCN(c2nc3ccccc3nc2C(C#N)C(=O)NCCc2ccccc2)CC1 (configuration not stated)	i	i	1.1e-08M*	1e-09	i	i
CC(=O)c1ccc(N2C(=O)C3C(C2=O)C(C(=O)c2ccc(Cl)cc2)N2CCCC32)cc1 (configuration not stated)	u	i	1.3e-07M*	1e-09	i	i
COc1ccc(NC(=O)N2CCCC3(CCN(C(=O)c4ccc(OC)cc4)CC3)C2)cc1	i	i	2.6e-08M*	2.4e-08	i	i
CCOC(=O)c1sc(N)c(C#N)c1COC(=O)CNC(=O)c1ccccc1	i	i	3e-08M*	9.1e-09	i	i
CN1CCc2c(sc(/N=C/c3cccs3)c2C(N)=O)C1	i	i	1.1e-08M*	1.6e-09	u	i
COC(=O)[C@H](N)Cc1ccc(Cl)cc1	i	i	i	1.8e-09	i	i
CN(C)CCCNC(=O)c1ccc(-c2ccccc2)cc1	i	i	u	3.9e-08	i	i
COc1ccc(N=c2oc3cc(O)ccc3cc2C(=O)NCC2CCCO2)c(OC)c1 (configuration not stated)	i	i	1.4e-08M*	2.6e-08	i	i
Cc1ccc2[nH]c3c(c2c1)CN(C(=O)CN1CCSCC1)CC3	i	i	u	1.5e-09	u	i
CCOC(=O)N1CCN(Cc2nc3c(c(=O)n(C)c(=O)n3C)n2CCCc2ccccc2)CC1	u	u	5.6e-08M*	4e-08	u	u
N[C@@H]1[C@@H]2[C@@H]3C[C@H]4N(CC[C@@]14C(=O)C(=O)O)CC3=CCO[C@@H]2CC(=O)O	i	i	1e-08M*	2.2e-09	i	i
C=C1CC[C@@H]2[C@](C)(CC[C@@H](O)[C@]2(C)CO)[C@@H]1C/C=C1/C(=O)OC[C@H]1O	i	i	i	3e-09	i	i
CC(C)[C@@H]1NC(=O)[C@H](CCCCN)NC(=O)[C@H](Cc2c[nH]c3ccccc23)NC(=O)[C@H](Cc2ccc(O)cc2)NC(=O)[C@H](C)N(C)C(=O)[C@H](Cc2ccccc2)NC1=O	i	i	i	6.1e-09	i	i
O=C1c2ccccc2-c2n[nH]c3cccc1c23	u	i	4.7e-08M*	8.6e-09	i	i
CCOC(=O)N1CC=C2C(C#N)=C(N)C(C#N)(C#N)[C@H](c3ccsc3)[C@H]2C1	i	i	u	8e-09	u	i
COc1ccc2c(c1)[C@]1(C)CCC[C@](C)(CO)[C@@H]1CC2	i	i	i	1e-09	i	i
COc1ccc(C2C=C(c3ccc(Br)cc3)Nc3nc(N4C(=O)CCC4=O)nn32)cc1 (configuration not stated)	i	i	1.1e-08M*	4.1e-09	i	i
NC(=O)C1=CN([C@@H]2O[C@@H](COP(=O)(O)OP(=O)(O)OC[C@@H]3O[C@H](n4cnc5c(N)ncnc54)[C@@H](OP(=O)(O)O)[C@@H]3O)[C@H](O)[C@@H]2O)C=CC1	i	i	u	4.9e-08	i	i
CCCC(=O)Nc1ccc(NC(=O)Cc2ccccc2)cn1	i	i	u	3.3e-09	i	i
CCCCCCCCCCCCCCCCOC[C@@H](COCC(F)(F)F)OP(=O)(O)OCO	i	i	u	1.5e-08	i	i
N#CC(C(=O)OC1CCCCC1)c1nc2ccccc2nc1N1CCCCC1 (configuration not stated)	i	i	1.3e-08M*	3.9e-09	i	i
N#CC1=C(N)OC2=C(CCC/C2=C/c2ccoc2)C1c1ccoc1 (configuration not stated)	i	i	1.4e-08M*	5.2e-09	u	i
CCN(CC)c1ccc2cc(C(=O)Nc3ccc(-n4cnnn4)c(OC)c3)c(=O)oc2c1	3.4e-08M*	i	6.7e-07M*	2.5e-08	i	i
O[Si@](CCCN1CCCCC1)(c1ccc(F)cc1)C1CCCCC1	i	i	u	3.4e-08	i	i
NS(=O)(=O)c1cc2c(cc1Cl)NCNS2(=O)=O	i	i	1.1e-08M*!	1.5e-08	i	i
SMILES	A488 fluor	Rhodamine fluor	Fluorescein fluor	A647 autofl	Texas Red fluor	Resorufin autofl
CCCC1C2CN(C(C)C)CC=C2C(C#N)=C(N)C1(C#N)C#N (configuration not stated)	u	i	5.1e-08M*	1.3e-08	u	i
CC(=O)[C@H]1CC[C@@H]2[C@]1(C)CC=C1[C@]23C=C[C@]2(C[C@H](O)CC[C@@]12C)[C@H](C(=O)O)[C@@H]3C(=O)O	i	i	u	1e-09	i	i
CCOC(=O)c1sc(NC(=O)CSc2n[nH]c(-c3ccccc3)n2)c(C#N)c1C	i	i	u	1.2e-08	i	i
CN1/C(=C\C(=O)COC(=O)Cn2nnc(-c3ccccc3)n2)C(C)(C)c2ccccc21	i	u	u	9.5e-09	2.2e-08M*	u
C#C[C@@]1(O)CC[C@H]2[C@H]3CCC4=Cc5oncc5C[C@]4(C)[C@@H]3CC[C@@]21C	i	i	i	3.6e-09	i	i
Cc1cc2c(cc1C)NC(c1c(C)n(C)n(-c3ccccc3)c1=O)C1=C(CC(C)(C)CC1=O)N2 (configuration not stated)	u	i	4.3e-08M*	6e-09	u	i
O=c1oc2c(CN3CCCCCC3)c(O)ccc2cc1-c1nc2ccccc2[nH]1	1.4e-07M*	i	3e-06M*	1e-09	i	i
Cn1ccnc1Sc1nc2ccccc2nc1NS(=O)(=O)c1ccccc1	i	i	1.1e-08M*	1e-09	i	i
O=C(O)[C@H]1C[C@H](C(=O)O)N1	i	i	u	3.3e-08	u	i
CCCCn1c2nc3ccccc3nc2c2c(=O)n(CCC)cnc21	i	i	i	6.5e-09	u	i
CC[C@@H]1CN2CCc3cc(OC)c(OC)cc3[C@H]2C[C@@H]1C[C@@H]1NCCc2cc(OC)c(OC)cc21	i	i	u	6.5e-08	i	i
Cc1cc(C)c(S(=O)(=O)N(CC(=O)N2CCOCC2)C2CCCCC2)c(C)c1	i	i	i	1e-09	i	i
CC1CCCN(c2nc3ccccc3nc2C(C#N)C(=O)OC2CCCCC2)C1 (configuration not stated)	i	i	1.4e-08M*	1e-08	u	i
N#Cc1ccc(NC(=O)c2cc3cc4c5c(c3oc2=N)CCCN5CCC4)cc1	1.2e-08M*	i	2.3e-07M*	3.9e-08	i	i
COc1cccc(NS(=O)(=O)c2ccc3c(c2)n(C)c(=O)c(=O)n3C)c1	i	i	i	1e-09	i	i

Screens as filed in PubChem BioAssay.
